AC50 and activity, negative = inhibition data for 97 compounds are collected here from PubChem BioAssay AID1851 (National Center for Advancing Translational Sciences (NCATS), 2009).

Where “and” joins values, the source holds several entries; their conditions need not be identical. Identical values can stand only once. The whole screen tested about 16,000 compounds, of which about 5,700 (36%) were called active. About 24% were inconclusive and are not listed. Some of the results follow. Values without a mark were called inactive. The call rests on the fitted dose curve; in most records, active means well fitted curve in the direction sought with a large enough effect; inconclusive means small, poorly fitted or top-dose-only effect, or effect the other way; inactive means no such curve, though single readings can be large or run the other way.

Broadly, the AC50 is the concentration at which the activity in the assay is half-maximal.
On the % scale 0 is the no-effect control and ±100 the full control effect.

The target of the assay is Cytochrome P450 1A2 (Homo sapiens) (UniProt P05177). The assay is described as follows: Cytochrome panel assay with activity outcomes. Particulars: recombinant CYP, pro-luciferin dealkylation, luminescence, p450-cyp1a2; series mostly up to 57.1 µM.
Sequence of Cytochrome P450 1A2 (Homo sapiens) (P05177 whole entry, looked up): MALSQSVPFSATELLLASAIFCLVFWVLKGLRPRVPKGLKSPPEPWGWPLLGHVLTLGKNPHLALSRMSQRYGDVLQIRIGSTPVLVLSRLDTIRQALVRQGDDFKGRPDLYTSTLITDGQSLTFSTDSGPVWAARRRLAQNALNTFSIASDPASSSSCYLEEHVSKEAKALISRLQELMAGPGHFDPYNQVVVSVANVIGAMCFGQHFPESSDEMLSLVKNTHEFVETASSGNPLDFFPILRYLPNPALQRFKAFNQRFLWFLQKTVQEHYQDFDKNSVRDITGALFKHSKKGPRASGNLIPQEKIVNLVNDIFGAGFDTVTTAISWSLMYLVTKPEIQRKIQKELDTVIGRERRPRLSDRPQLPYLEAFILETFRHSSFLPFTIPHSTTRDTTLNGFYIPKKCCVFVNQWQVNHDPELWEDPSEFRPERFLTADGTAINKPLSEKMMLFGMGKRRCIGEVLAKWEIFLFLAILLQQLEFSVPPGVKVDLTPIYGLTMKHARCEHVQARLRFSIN
As for `c1ccc2c(Nc3ccncc3)nc(-c3ccc4c(c3)OCO4)nc2c1`, the half-maximal activity concentration (AC50) was 1.26 µM (active). Still for that read-out and setting: the result for `CNC(=O)[C@@H]1O[C@@H](n2cnc3c(NCc4ccc(N)cc4)ncnc32)[C@@H](O)[C@H]1O` reads “inactive”.

For the compound `COc1ccc2sc3ccccc3c(=O)c2c1OC`, the half-maximal activity concentration (AC50) was 3.55 µM (active). On the same count and under the same terms, the result for `c1ccc(SCCc2ccncc2)cc1` reads 447 nM (active) and 200 nM (active); that for `Cc1ccc(C(=O)NCC2CCCO2)cc1N1CCCC1=O` (configuration not stated), “inactive”; that for `Cn1cc(-c2nnc(-c3ccccc3)o2)c2ccccc21`, 2 µM (active). Same read-out and setting: the result for `CCn1c(C)c(/C=N/Nc2nc3ccccc3s2)c2ccccc21` reads 2.51 µM (active). On the same count and under the same terms, the result for `O=C(CSc1ccc(Cl)cc1)Nc1cccc(NC(=O)c2ccco2)c1` reads 2 µM (active). With `Fc1ccc(COc2ccc(Br)cc2CNCc2ccncc2)cc1`, the half-maximal activity concentration (AC50) is 0.316 µM (active). Still for that read-out and setting: then `NCCC(=O)O`, with “inactive”; and `COC(=O)c1ccc(C2C(Oc3ccccc3)C(=O)N2CCc2ccc(OC)c(OC)c2)cc1` (configuration not stated), with “inactive”. The same measure, in the same setting: the result for `CCCCNC(=O)C1C2C=CC3(CN(Cc4ccccc4Cl)C(=O)C13)O2` (configuration not stated) reads “inactive”; that for `CCc1ccc(C(=O)COC(=O)c2cccc(N3C(=O)c4c(C)nc5ccccc5c4C3=O)c2)cc1`, “inactive”; that for `Cc1ccc(-c2cccc(OC(=O)c3ccccc3F)c2)cc1`, 1.26 µM (active). The same measure, in the same setting: then `COc1ccc(NC(=O)COC(=O)c2c3c(nc4ccccc24)CCCC3)cc1`, with 7.08 µM (active). As to `CC(C)(C)N1C(=O)[C@H]2[C@H]3[C@H](O)[C@H](O)C/C(=N/OC[C@@H](O)COCc4ccco4)[C@H]3CC[C@@H]2C1=O`, the activity, negative = inhibition was -7.06% [at 11.4 µM]. `NCCNc1ncnc2ccc(Cl)cc12`: the AC50 was 1 µM (active). On the same count and under the same terms, the result for `Cc1cc(C)c(C#N)c(SCC(=O)c2ccc(Cl)cc2Cl)n1` reads 2.24 µM (active); that for `Nc1c(N=Nc2cccc(Cl)c2)c(=O)[nH]n1-c1ccccc1`, 2 µM (active). As to `CN1CCCC[C@@H]1CCN1c2ccccc2Sc2ccc(S(C)=O)cc21` (some centres not stated), the AC50 entry is “inactive”. The same measure, in the same setting: the result for `CCCC(O)(CCC)C(=O)NN1CCCCC1` reads “inactive”. On the same count and under the same terms, then `O=C(NNC(=O)C1CCCCC1)c1cnccn1`, with “inactive”. Regarding `C=CC(C)(C)c1[nH]c2ccccc2c1C1=C(O)C(=O)C(c2c[nH]c3c(CC=C(C)C)cccc23)=C(O)C1=O`, the AC50 is 25.1 µM (active). On the same count and under the same terms, the result for `C=CCSc1nc(C)cc(/C=C\c2ccccc2)c1C#N` reads 2.51 µM (active); that for `Cc1noc(C)c1C(=O)N1CCC2(CCCN(Cc3ccc(C#N)cc3)C2)CC1`, “inactive”; that for `Cc1ccc(C2C(C=Nc3c(C)n(C)n(-c4ccccc4)c3=O)=C(c3ccccc3)Oc3ccccc32)cc1` (configuration not stated), “inactive”. With `COC(=O)[C@@]1(Cc2ccccc2)[C@H]2c3cc(C(=O)N4CCCC4)n(Cc4ccccn4)c3C[C@H]2CN1C(=O)c1ccccc1`, the AC50 result was “inactive”.

Regarding `COc1ccc(NC(=O)N2CCC3(CC2)CCN(C(=O)c2cccc(F)c2)CC3)cc1`, the AC50 result is “inactive”. Still for that read-out and setting: the result for `O=c1ccn([C@@H]2O[C@@H](COP(=O)(O)OP(=O)(O)O)[C@H](O)[C@@H]2O)c(=O)[nH]1` reads “inactive”; that for `CCOC(=O)c1cc2c(C)n(-c3ccc(C)cc3)c(C)c2ccc1=O`, 12.6 µM (active). With `CCOc1ccc(N2C(=O)CS/C2=N/NC(=O)COc2ccc3ccccc3c2)cc1`, the half-maximal activity concentration (AC50) is 14.1 µM (active). The same measure, in the same setting: the result for `COc1ccc2[nH]cc(CCNc3ccnc(-c4ccc5c(c4)OCO5)n3)c2c1` reads 0.631 µM (active); that for `C=C[C@@]1(C)CC(=O)[C@@]2(O)[C@@]3(C)[C@H](O)CCC(C)(C)[C@@H]3[C@H](O)[C@H](OC(C)=O)[C@]2(C)O1`, “inactive”; that for `COc1cccc(-c2nccc(NCc3cnc(C)cn3)n2)c1`, 0.501 µM (active). For the compound `COc1ccc(-c2nc(N)c3ncn([C@H]4O[C@@H](CO)[C@@H](O)[C@@H]4O)c3n2)cc1`, the activity, negative = inhibition is -13% [at 2.29 µM]. Still for that read-out and setting: the result for `CC(=O)N[C@@H]1CONC1=O` reads -16.9% [at 11.4 µM]. On the same count and under the same terms, then `COc1c(O[C@H]2O[C@@H](CO)[C@@H](O)[C@@H](O)[C@@H]2O)cc2c(c1OC)-c1ccc(SC)c(=O)cc1[C@H](NC(C)=O)CC2`, with -16.7% [at 25.6 µM].

`NC(=O)c1ccc(-c2ncc(-c3ccccc3)o2)cc1`: the AC50 is 0.631 µM (active). `COc1ccc(N2C(=O)NC(NC(=O)c3ccncc3)(C(F)(F)F)C2=O)cc1` (configuration not stated): the AC50 result is “inactive”. On to `CCOC(=O)c1c(-c2ccccc2)cn2ccccc12`, for which the AC50 is 0.501 µM (active). Regarding `c1ccn(-c2ccc(N3CCOCC3)cc2)c1`, the AC50 was 0.251 µM (active). Take `C[C@@](O)(CNS(=O)(=O)c1ccccc1)c1ccccc1`: the activity, negative = inhibition is -17.4% [at 11.4 µM]. Consider `CCOc1ccc(NC(=O)C(=O)NCC2CCCN2CC)cc1` (configuration not stated), for which the AC50 result is “inactive”. Still for that read-out and setting: the result for `CCOC(=O)c1[nH]c2ccc(OC)cc2c1NC(=O)c1ccc2c(c1)OCO2` reads 2.24 µM (active); that for `CCCC(=O)Nc1nc2n(n1)C(c1ccccc1)CC(=O)N2` (configuration not stated), “inactive”; that for `CS(=O)(=O)Nc1cccc(-c2cncnc2NCc2cccnc2)c1`, 15.8 µM (active). On to `O=C(N/N=C1/C[C@@H](O)[C@@H](O)[C@@H]2[C@@H]3C(=O)N(Cc4ccccc4)C(=O)[C@H]3CC[C@@H]12)OCc1ccccc1`, for which the activity, negative = inhibition is -5.8% [at 11.4 µM]. Same read-out and setting: then `CC(C)CNc1nc(N)[nH]c(=O)c1NC=O`, with -20.7% [at 11.4 µM].

Regarding `Nc1c2c(nc3ccccc13)CCCC2`, the AC50 is 3.16 µM (active) and 794 nM (active) and 501 nM (active).

As for `Cc1ccc(C(=O)Nc2ccc(Cc3ccncc3)cc2)cc1[N+](=O)[O-]`, the AC50 was 0.282 µM (active). On the same count and under the same terms, the result for `CN1CCN(c2ncc3nc(-c4cccs4)c(=O)n(-c4ccccc4)c3n2)CC1` reads 3.16 µM (active); that for `CCN(CC)CCN1C(=O)C(=O)/C(=C(/O)c2ccc(OC)cc2)C1c1cccs1` (configuration not stated), “inactive”. On the same count and under the same terms, the result for `CCNc1ncc2nc(-c3ccc(OC)cc3)c(=O)n(-c3ccc(OC)cc3)c2n1` reads “inactive”.

`CC(C)(C)C(=O)Nc1cccc(-c2nc3ccccc3c(=O)o2)c1`: the AC50 was 11.2 µM (active). Still for that read-out and setting: then `COc1ccccc1C(=O)O/N=C1/CCCc2c1ccc(OC)c2[N+](=O)[O-]`, with 0.447 µM (active). Still for that read-out and setting: the result for `c1ccc2c(NCCN3CCOCC3)nc(-c3ccoc3)nc2c1` reads 5.01 µM (active); that for `C=C(CC1([C@@H](NP(=O)(c2ccccc2)c2ccccc2)[C@H]2C[C@@H]2CCN(C(=O)OCC)S(=O)(=O)c2ccc(C)cc2)CC1)c1ccccc1`, “inactive”.

On to `O=C(O)CC[C@@H](C(=O)O)N1C(=O)c2ccccc2C1=O`, for which the AC50 entry was “inactive”. In the case of `Cc1ccc([N+](=O)[O-])cc1NC(=S)NC(=O)C(C)(C)C`, the AC50 is 0.2 µM (active). For the compound `C=C(C)c1cccc(C(C)(C)NC(=O)Nc2cc(C)ccc2OC)c1`, the AC50 was 11.2 µM (active).

With `CC1CCC(=NNC(=O)Cc2ccccc2)CC1` (configuration not stated), the AC50 result was “inactive”. Still for that read-out and setting: the result for `Cc1cc(C(=O)C(=O)NC(C)C)c(C)n1-c1ccc([N+](=O)[O-])cc1` reads “inactive”. Take `c1cnc(N2CCN(Cc3ccc4c(c3)OCO4)CC2)nc1`: the half-maximal activity concentration (AC50) was 6.31 µM (active) and 3.16 µM (active) and 2 µM (active). Same read-out and setting: the result for `COCC(=O)N1CCC2(CC1)CCN(C(=O)Nc1cccc(C#N)c1)CC2` reads “inactive”; that for `Cn1ccnc1SCC(=O)Nc1sccc1C#N`, 3.16 µM (active); that for `CCC(=O)Nc1ccc(NC(=O)CSc2nnnn2-c2cccnc2)cc1C`, “inactive”. As to `O=C1C2[C@@H](c3ccccc3)N[C@@H](c3ccccc3)C1[C@H](c1ccccc1)N[C@H]2c1ccccc1`, the activity, negative = inhibition was -18.6% [at 11.4 µM]. Regarding `c1ccc([C@H](c2cccc3c2ccc2ccccc23)[C@H](c2ccccc2)c2cccc3c2ccc2ccccc23)cc1`, the activity, negative = inhibition was -9.37% [at 11.4 µM]. For the compound `CSc1nncn1/N=C/c1ccc2c(c1)OCO2`, the AC50 is 4.47 µM (active). Still for that read-out and setting: the result for `COCCNc1ncnc2ccc(-c3cccc(NS(C)(=O)=O)c3)cc12` reads 0.794 µM (active); that for `O=S(=O)(/N=C(\Sc1ccccc1)c1ccccc1)c1ccc(Cl)cc1`, 8.91 µM (active); that for `CCOc1ccccc1/C=C(\C#N)C(N)=O`, 2 µM (active). On the same count and under the same terms, then `Cn1c(=O)c2cc(S(=O)(=O)NCCC(=O)NCc3ccccc3Cl)ccc2n(C)c1=O`, with “inactive”; and `COc1ccccc1-c1c(C(F)(F)F)oc2cc(OC(=O)c3cccc([N+](=O)[O-])c3C)ccc2c1=O`, with “inactive”.

On to `CCN(CC)C(=O)N1CCN(C)CC1`, for which the AC50 entry was “inactive”.

In the case of `COc1ccc(O[C@H]2C=C[C@@H](c3ccccc3)O[C@H]2COC(=O)CC/C(C)=N\O[C@@H](C)c2cn([C@H]3COC[C@H]3O)nn2)cc1`, the activity, negative = inhibition was -4.14% [at 11.4 µM].

Take `COc1ccccc1NC(=O)c1nn(-c2cccc(C(F)(F)F)c2)ccc1=O`: the AC50 was 5.01 µM (active). As for `COCOc1ccc(Br)cc1C(=O)[C@H]1O[C@H]1c1cccc(OC)c1`, the activity, negative = inhibition is -9.07% [at 11.4 µM].

As for `O=C(Nc1ccccc1C(=O)NCCc1ccccc1)c1ccco1`, the half-maximal activity concentration (AC50) is 5.01 µM (active). On the same count and under the same terms, then `Cc1ccccc1NC(=S)NN1CCN(C)CC1`, with “inactive”; and `COCC(=O)N1CCC2(CCCN(c3cccc(-c4ccccc4)c3)C2)CC1`, with 15.8 µM (active).

As for `COc1cnc(SCc2ccc(Cl)cc2)nc1Cl`, the AC50 is 12.6 µM (active). Same read-out and setting: then `CCC(C)NS(=O)(=O)c1ccc(OCC(=O)Nc2ccc3c(c2)OCCO3)cc1` (configuration not stated), with “inactive”; and `COc1ccc(Oc2ncc3nc(-c4cccs4)c(=O)n(-c4ccccc4)c3n2)cc1`, with 3.16 µM (active).

For the compound `CNC(=O)c1sc(-c2cccnc2)nc1C`, the AC50 was 14.1 µM (active). Still for that read-out and setting: then `C=CCn1c(Cc2ccc(OC)cc2)nnc1SCC(=O)c1cccc([N+](=O)[O-])c1`, with “inactive”; and `CC[N+](CC)(CC)CC`, with “inactive”. The same measure, in the same setting: the result for `CCOc1ccc(NC(=O)CSc2nc(C)c3c(c2C#N)CCCC3)cc1` reads 2 µM (active); that for `COc1cc([C@H](O)CO)ccc1O`, “inactive”; that for `COc1ccc2[nH]cc(CCNc3nc(-c4cccnc4)nc4ccccc34)c2c1`, 0.501 µM (active). The same measure, in the same setting: the result for `COc1ccc(CNc2ncncc2-c2ccccc2C)c(OC)c1` reads 10 µM (active); that for `COc1ccc(CN(C(=O)Cc2cccs2)C(C(=O)NC2CCCC2)c2ccncc2)cc1` (configuration not stated), “inactive”; that for `Cc1cc(C)c2c(SCc3ccc(Cl)cc3Cl)nc(N)nc2n1`, 3.16 µM (active). For `NS(=O)(=O)c1ccc(N=Nc2nc3[nH]c(=O)[nH]c(=O)c3[nH]2)cc1`, the activity, negative = inhibition was -13.4% [at 11.4 µM]. As for `COc1ccc(C(C(=O)NC2CCCCC2)N2CCC3(CC2)OCCO3)cc1` (configuration not stated), the AC50 result is “inactive”. On to `O=C1[C@@H]2[C@@H](C(=O)N1c1ccc(OCc3ccccc3)cc1)[C@@H]1c3ccccc3[C@@H]2[n+]2ccccc21`, for which the activity, negative = inhibition was -19.6% [at 11.4 µM].

With `CCCc1nnc(NC(=O)CN2C(=O)C3C4C=CC(C4)C3C2=O)s1` (configuration not stated), the AC50 result was “inactive”.
